# Values joined by “and” are separate entries in the source; they are usually repeats but may differ in a detail not shown here. Identical values can stand only once. Inconclusive results are not listed. A call without a number means that no potency is given here. More than one record can exist for a structure, and the calls need not agree. Active and inactive are the calls of the source. Unless noted, calls come from the whole dose curve; as a rule, active = well fitted curve in the direction sought with a large enough effect; inconclusive = small, poorly fitted or top-dose-only effect, or another doubt; inactive = no such curve, though single readings can be large; an effect the other way counts as inactive or inconclusive.
# Assays:
# [1] = target: Guanine nucleotide-binding protein G(i) subunit alpha-1 (Homo sapiens) (UniProt P63096); assay: qHTS Assay for Inhibitors of RGS12 GoLoco Motif Activity (Green Fluorophore) (AID 879);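 note: negative values mean loss of peptide binding seen as reduced polarization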
# Outline: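 Fluorescence polarization assay: 50 nM Gαi1 with 10 nM FITC-labeled RGS12 GoLoco peptide in 10 mM Tris pH 7.5, 150 mM NaCl, 0.1 mM GDP, 0.05% NP40, 10 min at room temperature with compound.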
# [2] = target: Cytochrome P450 2C9 (Homo sapiens) (UniProt P11712); assay: qHTS Assay for Inhibitors and Substrates of Cytochrome P450 2C9 (AID 883); note: nearly all actives have a fitted effect of over 60% in size; note: potency is the fitted concentration of half-maximal effect
# Outline: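 10nM CYP2C9 + 100uM Luciferin-H (=KM), 25mM KPO4; cpd 10 min 37C; NADPH regen, 60 min 37C; stop/detect with P450 Glo-Buffer 20 min; luminescence. Norm. to 57uM sulphaphenazole as full inhibition.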
# [3] = target: Cytochrome P450 3A4 (Homo sapiens) (UniProt P08684); assay: qHTS Assay for Activators of Cytochrome P450 3A4 (AID 885); note: nearly all actives have a fitted effect of over 65% in size
# Outline: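 20nM CYP3A4 + 25uM Luciferin-PPXE (=KM), 200mM KPO4; cpd 10 min RT; NADPH regen, 60 min RT; stop w/ detection buffer, 20 min; luminescence. Normalized to 57 uM ketoconazole.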
# [4] = target: Cytochrome P450 2D6 (Homo sapiens) (UniProt P10635); assay: qHTS Assay for Inhibitors and Substrates of Cytochrome P450 2D6 (AID 891); note: nearly all actives have a fitted effect of over 60% in size; note: potency is the fitted concentration of half-maximal effect
# Outline: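 Human CYP2D6 (5 nM) with 30 uM Luciferin-ME EGE (at Km) in 100 mM KPO4, compound preincubated 10 min, then NADPH regeneration system for 60 min at room temperature. Luciferin read by luminescence; normalized to 1.43 uM quinidine.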
# [5] = Confirmation and Secondary Assay for Modulators of Hemoglobin Beta Chain Splicing at IVS2 654 locus (AID 910);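 note: HeLa cells stably carrying EGFP split by mutant beta-globin IVS2-654 intron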
# Outline: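 HeLa cells stably expressing EGFP interrupted by β-globin IVS2-654 intron, seeded overnight in Opti-MEM/2% FCS, then treated 2 days at 37 °C. Restored splicing read as total peak GFP intensity per well by laser scanning cytometry (488 nm excitation, 500–520 nm emission); 500 nM antisense PNA as control.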
# [6] = qHTS Assay for Identification of Small Molecule Antagonists for Thrombopoietin (TPO) Signaling Pathway (AID 918); conditions: TPO-dependent cell signaling reporter, antagonist mode; note: potency is the fitted concentration of half-maximal effect; nearly all actives have a fitted effect of over 60% in size
# Outline: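 Murine Ba/F3 cells stably expressing human TPO receptor and a Glycoprotein IIb promoter–luciferase reporter were IL-3-starved overnight, treated with compounds plus TPO (26 pM final, its EC50) for 24 hrs at 37 C, then read by luminescence.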
# [7] = Confirmation and Secondary Assay for Modulators of Hemoglobin Beta Chain Splicing at IVS2 705 locus (AID 930);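 note: HeLa cells stably expressing the EGFP-705 splicing reporter; GFP fluorescence per well restored by corrected splicing of the IVS2-705 intron in EGFP; series mostly up to about 46 µM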
# Outline: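 Assay measures total GFP intensity per well in HeLa EGFP-705 cells after 2 days with compound; mis-splicing normally truncates EGFP, so fluorescence indicates corrected splicing.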
# [8] = target: Pyruvate kinase (Leishmania mexicana) (UniProt Q27686); assay: qHTS Validation Assay for Inhibitors of Leishmania Mexicana Pyruvate Kinase (AID 945); note: potency is the fitted concentration of half-maximal effect
# Outline: (§1)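 Pyruvate kinase activity of E451W LmPYK (0.2 nM) was followed as ATP output after 1 h at room temperature with 0.5 mM PEP and 0.1 mM ADP, detected by PKLight luminescence.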
# [9] = target: Cytochrome P450 3A4 (Homo sapiens) (UniProt P08684); assay: qHTS Assay for Inhibitors and Substrates of Cytochrome P450 3A4 (AID 884); note: series mostly up to about 57 µM; nearly all actives have a fitted effect of over 50% in size
# Outline: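 20 nM human CYP3A4 with 25 uM Luciferin-PPXE (at KM) in 200 mM KPO4, preincubated 10 min with compound; NADPH regeneration started a 60 min RT reaction. Luciferin detected by luminescence, normalized to 57 uM ketoconazole as full inhibition.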
# [10] = qHTS Assay for Identification of Small Molecule Antagonists for NFkB Signaling Pathway (AID 895; active = well fitted inhibition curve with a large enough effect in the signal ratio, with a control signal flat, not every such curve was filed as active; the % refers to the signal ratio)
# Outline: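 ME-180 NFkB-bla cells (beta-lactamase under NFkB response element), plated overnight, treated with compound then 10 pM TNF alpha (about EC50) for 5 hrs at 37 C. LiveBLAzer FRET read at 460/530 nm emission, 405 nm excitation.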
# [11] = qHTS Assay for Identification of Small Molecule Agonists for Thrombopoietin (TPO) Signaling Pathway (AID 917); note: potency is the fitted concentration of half-maximal effect
# Outline: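 IL-3-dependent murine pro-B Ba/F3 cells, stably transfected with human TPO receptor and GpIIb-promoter luciferase, are incubated 24 hrs at 37 C with test compound and 26 pM TPO; luciferase signal is read after 10 min at room temperature.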
# [12] = MultiTox-Fluor Cytotoxicity Assay - LYMP1-001 - Dead Cells (AID 946)
# Outline: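 AC50 from Hill fit of concentration-response; data normalized to DMSO (basal) and 15 uM tetraoctylammonium bromide (100%). LYMP1-001 lymphoblastoid cells, 2500/well, 16 hr compound at 37 C; dead-cell protease fluorescence, Ex/Em 485/520.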
# [13] = MultiTox-Fluor Cytotoxicity Assay - LYMP1-001 - Live Cells (AID 947)
# [14] = MultiTox-Fluor Cytotoxicity Assay - LYMP1-002 - Live Cells (AID 955)
# Outline: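 Human lymphoblastoid LYMP1-002 cells, 2500/well in complete medium, rested 5 hr at 37 C, then exposed to compounds for 16 hr at 37 C. Live-cell protease cleavage of GF-AFC read by fluorescence (Ex/Em 405/510) after 60 min at room temperature; AC50 from Hill fits.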
# [15] = target: Pyruvate kinase PKM (Homo sapiens) (UniProt P14618); assay: qHTS Assay for Activators of Human Muscle Pyruvate Kinase (AID 954; active = well fitted curve in the direction sought with a large enough effect, not every such curve was filed as active)
# Outline: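 Luminescence from a luciferase ATP-detection/stop reagent reported PKM2 activity. Reactions contained 0.1 nM purified human enzyme, 0.5 mM PEP, 0.1 mM ADP and 7 mM MgCl2 at pH 7.2, run 1 h at RT.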
# [16] = target: Pyruvate kinase PKM (Homo sapiens) (UniProt P14618); assay: qHTS Assay for Inhibitors of Human Muscle Pyruvate Kinase (AID 958); conditions: purified human PKM enzyme activity
# Outline: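 PKM2, human, >95% pure, 0.1 nM; PEP 0.5 mM (Km), ADP 0.1 mM; 50 mM imidazole pH 7.2, 50 mM KCl, 0.01% Tween 20, 0.05% BSA; 1 h RT; luciferase luminescence readout.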
# [17] = target: Pyruvate kinase (Leishmania mexicana) (UniProt Q27686); assay: qHTS Validation Assay for Activators of Leishmania Mexicana Pyruvate Kinase (AID 959)
# Outline: as §1
# [18] = qHTS Assay for Identification of Small Molecule Agonists for Hypoxia Response Element Signaling Pathway (AID 914; active = well fitted activation curve with a large enough effect in the signal ratio, with a control signal flat, not every such curve was filed as active; the % refers to the signal ratio); conditions: ME-180 (cervical carcinoma) HRE-bla reporter, beta-lactamase ratio, CoCl2, 17 h; stronger effect = higher value
# Outline: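 Compounds in a titration series were added to ME-180 reporter cells alongside an EC50 level of CoCl2. After 17 hours, beta-lactamase activity was read as the 460nm/530nm emission ratio of CCF4, giving AC50 values.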
# [19] = target: Muscarinic acetylcholine receptor M1 (Rattus norvegicus) (UniProt P08482); assay: qHTS Assay for Antagonists of Acetylcholine Muscarinic M1 Receptor: Measurement of IP-One Response (AID 944); note: nearly all actives have a fitted effect of over 75% in size
# Outline: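 CHO cells expressing rat M1 receptor, recovered overnight, were pre-incubated 10 min with compound, then stimulated 30 min with carbachol at EC80 (200 nM) in LiCl-containing buffer, pH 7.4. IP1 accumulation was read by HTRF (620/665 nm).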
# [20] = target: Muscarinic acetylcholine receptor M1 (Rattus norvegicus) (UniProt P08482); assay: qHTS Assay for Antagonists of Acetylcholine Muscarinic M1 Receptor: Kinetic Measurement of Intracellular Calcium Response (AID 943);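 note: Fluo-4 calcium signal as peak divided by basal fluorescence over 4 min; series mostly up to about 35 µM; nearly all actives have a fitted effect of over 75% in size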
# Outline: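 CHO cells stably expressing rat M1 were loaded with no-wash Fluo-4 dye for 1 h at 37C, pre-incubated 10 min with compound, then challenged with EC80 carbachol (100 nM final); kinetic calcium read 4 min, peak/basal ratio.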
# Chain of Pyruvate kinase PKM (Homo sapiens) (P14618 whole entry, looked up): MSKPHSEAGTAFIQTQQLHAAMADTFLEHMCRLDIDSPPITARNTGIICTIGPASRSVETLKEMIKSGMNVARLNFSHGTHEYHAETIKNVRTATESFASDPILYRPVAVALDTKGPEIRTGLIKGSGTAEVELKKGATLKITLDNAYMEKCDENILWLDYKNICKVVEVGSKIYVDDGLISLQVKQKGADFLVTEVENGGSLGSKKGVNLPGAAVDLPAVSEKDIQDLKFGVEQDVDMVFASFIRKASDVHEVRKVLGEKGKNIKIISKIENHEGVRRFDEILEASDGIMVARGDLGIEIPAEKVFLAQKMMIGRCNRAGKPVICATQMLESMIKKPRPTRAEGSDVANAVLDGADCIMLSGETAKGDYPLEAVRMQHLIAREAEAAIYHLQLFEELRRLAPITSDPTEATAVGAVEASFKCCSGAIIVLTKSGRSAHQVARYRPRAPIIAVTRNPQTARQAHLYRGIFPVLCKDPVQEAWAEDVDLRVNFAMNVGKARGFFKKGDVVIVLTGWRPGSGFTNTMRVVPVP
# Chain of Guanine nucleotide-binding protein G(i) subunit alpha-1 (Homo sapiens) (P63096 whole entry, looked up): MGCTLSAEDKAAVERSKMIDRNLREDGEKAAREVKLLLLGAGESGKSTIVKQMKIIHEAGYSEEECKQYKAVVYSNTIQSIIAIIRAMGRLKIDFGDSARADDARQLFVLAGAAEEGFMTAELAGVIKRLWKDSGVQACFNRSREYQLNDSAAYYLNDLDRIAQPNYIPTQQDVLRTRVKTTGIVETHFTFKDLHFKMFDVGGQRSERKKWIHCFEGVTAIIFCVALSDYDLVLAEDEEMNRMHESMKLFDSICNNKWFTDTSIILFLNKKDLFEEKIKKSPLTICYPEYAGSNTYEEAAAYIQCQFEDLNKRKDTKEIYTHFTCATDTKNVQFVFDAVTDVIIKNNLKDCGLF
# Chain of Pyruvate kinase (Leishmania mexicana) (Q27686 2-499 E452W): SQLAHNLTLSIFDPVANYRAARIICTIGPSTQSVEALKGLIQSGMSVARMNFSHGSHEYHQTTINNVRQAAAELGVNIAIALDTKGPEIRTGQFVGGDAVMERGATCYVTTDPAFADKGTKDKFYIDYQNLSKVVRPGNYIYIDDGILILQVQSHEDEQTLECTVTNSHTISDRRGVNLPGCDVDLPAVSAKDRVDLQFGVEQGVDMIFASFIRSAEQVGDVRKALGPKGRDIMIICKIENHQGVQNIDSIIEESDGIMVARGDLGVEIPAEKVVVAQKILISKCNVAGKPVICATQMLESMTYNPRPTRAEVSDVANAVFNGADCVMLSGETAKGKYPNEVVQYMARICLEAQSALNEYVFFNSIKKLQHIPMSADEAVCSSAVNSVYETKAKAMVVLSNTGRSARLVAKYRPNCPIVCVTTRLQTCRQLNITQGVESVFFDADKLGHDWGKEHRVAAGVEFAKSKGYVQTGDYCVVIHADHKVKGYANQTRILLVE
# Chain of Muscarinic acetylcholine receptor M1 (Rattus norvegicus) (P08482 whole entry, looked up): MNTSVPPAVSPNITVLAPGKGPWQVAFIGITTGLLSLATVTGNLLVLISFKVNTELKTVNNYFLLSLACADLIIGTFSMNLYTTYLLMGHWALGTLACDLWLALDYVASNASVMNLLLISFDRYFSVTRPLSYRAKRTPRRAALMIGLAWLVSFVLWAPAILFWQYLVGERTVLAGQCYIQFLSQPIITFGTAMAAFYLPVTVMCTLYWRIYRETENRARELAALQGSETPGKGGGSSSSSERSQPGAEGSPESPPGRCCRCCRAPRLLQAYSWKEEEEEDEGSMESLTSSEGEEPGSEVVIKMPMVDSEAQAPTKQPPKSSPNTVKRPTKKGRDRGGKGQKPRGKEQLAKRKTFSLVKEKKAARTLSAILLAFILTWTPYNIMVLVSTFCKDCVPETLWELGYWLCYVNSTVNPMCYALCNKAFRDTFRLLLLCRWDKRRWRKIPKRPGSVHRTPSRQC
# Chain of Cytochrome P450 2C9 (Homo sapiens) (P11712 whole entry, looked up): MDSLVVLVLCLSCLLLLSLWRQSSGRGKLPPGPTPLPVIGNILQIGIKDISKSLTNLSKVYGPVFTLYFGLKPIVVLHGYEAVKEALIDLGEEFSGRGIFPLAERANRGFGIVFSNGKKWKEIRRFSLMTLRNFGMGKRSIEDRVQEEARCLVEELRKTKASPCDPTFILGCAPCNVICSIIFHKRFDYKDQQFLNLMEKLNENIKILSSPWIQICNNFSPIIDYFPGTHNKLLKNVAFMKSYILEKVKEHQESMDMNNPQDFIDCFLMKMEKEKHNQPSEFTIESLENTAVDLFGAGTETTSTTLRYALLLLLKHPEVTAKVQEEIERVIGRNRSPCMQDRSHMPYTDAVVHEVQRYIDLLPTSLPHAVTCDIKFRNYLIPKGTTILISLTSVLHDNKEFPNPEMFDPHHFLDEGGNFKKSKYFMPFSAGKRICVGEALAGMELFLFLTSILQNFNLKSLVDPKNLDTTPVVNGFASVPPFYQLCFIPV
# Chain of Cytochrome P450 3A4 (Homo sapiens) (P08684 whole entry, looked up): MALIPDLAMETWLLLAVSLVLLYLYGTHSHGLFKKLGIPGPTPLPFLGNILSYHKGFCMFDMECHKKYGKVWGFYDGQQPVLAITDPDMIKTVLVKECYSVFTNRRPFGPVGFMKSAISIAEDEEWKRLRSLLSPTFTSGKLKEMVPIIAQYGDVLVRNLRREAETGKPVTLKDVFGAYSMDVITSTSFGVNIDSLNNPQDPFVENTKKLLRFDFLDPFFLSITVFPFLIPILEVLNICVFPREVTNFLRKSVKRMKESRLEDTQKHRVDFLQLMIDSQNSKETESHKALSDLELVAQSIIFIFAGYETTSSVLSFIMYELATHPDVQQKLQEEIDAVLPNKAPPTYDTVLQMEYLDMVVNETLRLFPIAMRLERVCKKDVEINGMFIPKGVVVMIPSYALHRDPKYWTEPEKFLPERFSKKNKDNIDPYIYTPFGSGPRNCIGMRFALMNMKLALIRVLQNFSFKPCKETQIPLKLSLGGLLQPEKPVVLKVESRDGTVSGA
# Chain of Cytochrome P450 2D6 (Homo sapiens) (P10635 whole entry, looked up): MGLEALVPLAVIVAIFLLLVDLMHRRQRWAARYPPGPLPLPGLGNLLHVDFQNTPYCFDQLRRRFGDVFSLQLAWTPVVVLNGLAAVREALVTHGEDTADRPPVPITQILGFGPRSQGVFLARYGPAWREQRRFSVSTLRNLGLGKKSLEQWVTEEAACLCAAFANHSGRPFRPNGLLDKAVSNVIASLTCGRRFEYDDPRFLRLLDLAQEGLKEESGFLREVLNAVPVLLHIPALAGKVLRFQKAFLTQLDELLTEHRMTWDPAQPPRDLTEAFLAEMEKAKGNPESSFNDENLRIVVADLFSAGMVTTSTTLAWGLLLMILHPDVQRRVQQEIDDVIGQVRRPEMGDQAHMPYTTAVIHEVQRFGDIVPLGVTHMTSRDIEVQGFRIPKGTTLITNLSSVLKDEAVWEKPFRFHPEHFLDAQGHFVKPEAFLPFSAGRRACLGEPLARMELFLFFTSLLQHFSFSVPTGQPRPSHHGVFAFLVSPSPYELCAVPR
compound,measurement,setting,value
Clc1ccccc1C(c1ccccc1)(c1ccccc1)n1ccnc1,Potency,[1],inactive
same,Potency,[2],1 µM (active) and 316 nM (active)
same,Potency,[3],inactive
same,Potency,[4],10 µM (active)
same,Potency,[5],inactive
same,Potency,[6],12600 nM (active)
same,outcome,[7],inactive
same,Potency,[8],inactive
Cn1c(=O)c2[nH]cnc2n(C)c1=O,Potency,[1],inactive
same,outcome,[9],inactive
same,Potency,[10],inactive
same,Potency,[5],inactive
same,Potency,[11],inactive
same,outcome,[7],inactive
same,Potency,[12],inactive
same,outcome,[13],inactive
same,outcome,[14],inactive
CC(C)Cc1ccc(C(C)C(=O)O)cc1 (configuration not stated),Potency,[1],inactive
same,outcome,[9],inactive
same,Potency,[5],inactive
same,Potency,[11],inactive
same,outcome,[7],inactive
same,Potency,[8],inactive
CN(Cc1cnc2nc(N)nc(N)c2n1)c1ccc(C(=O)N[C@@H](CCC(=O)O)C(=O)O)cc1,Potency,[1],inactive
same,outcome,[9],inactive
same,Potency,[11],inactive
same,Potency,[8],inactive
O=c1c(O)c(-c2ccc(O)c(O)c2)oc2cc(O)cc(O)c12,Potency,[1],inactive
same,Potency,[3],inactive
same,Potency,[4],inactive
same,Potency,[5],inactive
same,Potency,[11],inactive
same,outcome,[7],inactive
same,Potency,[8],inactive
same,outcome,[15],inactive
O=C(Nc1ccc([N+](=O)[O-])cc1Cl)c1cc(Cl)ccc1O,Potency,[1],inactive
same,Potency,[2],631 nM (active)
same,Potency,[3],inactive
same,Potency,[5],inactive
same,Potency,[11],100 nM (active)
same,outcome,[7],inactive
same,Potency,[8],2510 nM (active)
same,Potency,[16],3160 nM (active)
same,outcome,[17],inactive
Cn1c(=O)c2c(ncn2C)n(C)c1=O,Potency,[1],inactive
same,Potency,[2],inactive
same,outcome,[9],inactive
same,Potency,[4],inactive
same,Potency,[5],inactive
same,activation,[18],-1.38% (inactive)
same,Potency,[11],inactive
same,outcome,[7],inactive
same,Potency,[19],inactive
same,Potency,[12],inactive
same,outcome,[13],inactive
same,outcome,[14],inactive
CN(C)CCCN1c2ccccc2CCc2ccc(Cl)cc21,Potency,[1],inactive
same,Potency,[2],inactive
same,Potency,[3],inactive
same,Potency,[10],inactive
same,Potency,[5],inactive
same,outcome,[7],inactive
same,Potency,[8],inactive
Nc1ccn([C@H]2CC[C@@H](CO)O2)c(=O)n1,Potency,[1],inactive
same,outcome,[9],inactive
same,Potency,[5],inactive
same,Potency,[11],inactive
same,outcome,[7],inactive
same,Potency,[20],inactive
same,Potency,[19],inactive
same,Potency,[8],inactive
same,Potency,[12],inactive
same,outcome,[13],inactive
same,outcome,[14],inactive
Cc1cn([C@H]2C=C[C@@H](CO)O2)c(=O)[nH]c1=O,Potency,[1],inactive
same,outcome,[9],inactive
same,Potency,[11],inactive
same,Potency,[8],inactive
same,Potency,[12],inactive
same,outcome,[13],inactive
same,outcome,[14],inactive
NCCCCCC(=O)O,Potency,[1],inactive
same,outcome,[9],inactive
same,Potency,[5],inactive
same,Potency,[11],inactive
same,outcome,[7],inactive
same,Potency,[8],inactive
COc1ccc2c(c1)c(CC(=O)O)c(C)n2C(=O)c1ccc(Cl)cc1,Potency,[1],inactive
same,outcome,[9],inactive
same,Potency,[4],inactive
same,Potency,[5],inactive
same,Potency,[11],inactive
same,outcome,[7],inactive
same,Potency,[12],inactive
same,outcome,[13],inactive
same,outcome,[15],inactive
same,outcome,[14],inactive
CS(=O)(=O)Nc1ccc([N+](=O)[O-])cc1Oc1ccccc1,Potency,[1],inactive
same,Potency,[2],10 µM (active) and 3.16 µM (active)
same,Potency,[3],inactive
same,Potency,[4],inactive
same,Potency,[10],inactive
same,Potency,[5],inactive
same,Potency,[11],inactive
same,outcome,[7],inactive
same,outcome,[15],inactive
N[C@@H](Cc1c[nH]c2ccc(O)cc12)C(=O)O,Potency,[1],inactive
same,Potency,[2],inactive
same,Potency,[3],inactive
same,Potency,[4],inactive
same,Potency,[11],inactive
same,Potency,[19],inactive
same,Potency,[8],inactive
same,Potency,[12],inactive
same,outcome,[13],inactive
same,outcome,[15],inactive
same,outcome,[14],inactive
CNCCCC12CCC(c3ccccc31)c1ccccc12,Potency,[1],inactive
same,Potency,[5],inactive
same,outcome,[7],inactive
same,Potency,[8],inactive
same,outcome,[15],inactive
Nc1nnc(-c2cccc(Cl)c2Cl)c(N)n1,Potency,[1],inactive
same,Potency,[4],inactive and 6.31 µM (active)
same,Potency,[10],inactive
same,Potency,[11],inactive
same,Potency,[8],inactive
same,outcome,[15],inactive
CN1CCC(=C2c3ccccc3C=Cc3ccccc32)CC1,Potency,[1],inactive
same,Potency,[4],2.51 µM (active) and 3.98 µM (active)
same,Potency,[11],inactive
same,Potency,[8],inactive

# From PubChem BioAssay (NCATS)
